Consider 15 compounds from PubChem BioAssay (NCI).

“And” between values parts separate entries of the source, which are not always exact repeats. Equal values may be shown once. This is part of a sample that, as a whole, favours compounds with a hit. Of some 83,000 tested, about 20% had one in any assay.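 96-well plates, one dose, 48 hours. Percent growth reported; active if below 10.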 Unmarked numbers belong to inactive results. The source made the active and inactive calls.

In this assay the test system is MDA-MB-468 breast. Briefly: NCI-60 one-dose screen, 48 h (100 = growth as untreated, 0 = no growth, -100 = all killed). The following applies: 10 µM unless noted.
`O=C1c2cccc3cccc(c23)C(=O)N1N1C(=O)c2cccc3c(N4CCNCC4)ccc(c23)C1=O`: the growth is 91%. `CC1CCCc2sc3nc(NNC(=O)c4cnccn4)n(-c4ccccc4)c(=O)c3c21` (stereo not given): the growth was -31.8% (active) and -42.9% (active). `COc1ccc(-c2n[nH]nc2-c2cc(OC)c3c(c2)OCO3)cc1`: the growth is 38.6%. Take `Cc1nc2sc(C(=O)Nc3cccc4ccccc34)c(N)c2cc1C(=O)c1ccccc1`: the growth is 5.45% (active). As for `CC1(C)CC(=O)c2c(nc3ccc(Cl)cc3c2-c2ccccc2)C1`, the growth was 92%.

With `COc1ccc(C(=O)c2cc(OC)c3c(c2)OCO3)cc1O`, the growth is 0.266% (active). `N=C1C=C(N)C(=O)c2ccccc21`: the growth is -85.6% (active). On to `COc1ccc(-c2cc(-c3cccnc3)nc3sc4c(=O)n(-c5ccc(C)cc5)cnc4c23)cc1OC`, for which the growth was 93.7%. On to `COc1cc(C(C)n2cc(-c3ccccc3)nn2)ccc1OC1CCCC1` (stereo not given), for which the growth was 5.07% (active). The same measure for `CCCCNC(=O)Oc1ccc2c(=O)c3sc4c(=O)c5ccccc5c(=O)c4c3c(=O)c2c1`: -48.3% (active). With `NCCNc1nc2ccc(F)cc2c2c(=O)c3cc(F)ccc3sc12`, the growth is 45.3%. For the compound `CCNc1ccc(-c2nc3ccccc3n3cccc23)cc1`, the growth was 2.19% (active). The same measure for `CS(=O)(=O)c1ccc(-c2nn(-c3ccccc3)cc2/C=N/NC(=O)c2ccncc2)cc1`: 99%; for `COc1cc(NC(C)CCCN)c2ncccc2c1Sc1ccc(Cl)cc1` (stereo not given): -2.79% (active); for `COc1ccc(SC2c3ccc(C)cc3Oc3nc(N)c(C#N)c(N)c32)cc1` (stereo not given): -51% (active).
